We go through 30 compounds from the supplement of paper PMC6522484.

Molecules are shown by their SMILES. ± gives the standard deviation of the averaged measurements.

For experiment [1], the system named is DLD1. In words: cell viability (CellTiter-Glo) relative to plate median (fraction of plate median); higher = more viable cells. To be noted: 5 µM; treatment time 24 h; reporter: 7TFP. The essentials: (§1)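 Colorectal cancer lines with stably integrated lentiviral TCF/Wnt firefly luciferase reporters received library compounds at a final 5 µM, 24 h after seeding into 384-well plates, for a 24 h exposure. Reported figures are plate-median-normalised firefly luciferase or CellTiterGlo luminescence per well. They average two independent replicates.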
A general note: ATP-based viability assays read luminescence as a measure of living cells.

A further experiment relates to HCT116. The description is as above. To be noted: 5 µM; treatment time 24 h; reporter: TCF4/Wnt. The essentials:
as §1

The test system of experiment [2] is SW480. The description is as above. To be noted: 5 µM; treatment time 24 h; reporter: 7TFP. The gist of the method: as §1
Experiment [3] concerns DLD1. In words: TCF/Wnt firefly luciferase reporter signal relative to plate median (fraction of plate median); higher = higher Wnt reporter signal. To be noted: 5 µM; treatment time 24 h; reporter: 7TFP. The gist of the method: as §1
Experiment [4] relates to SW480. Described as above. Conditions: 5 µM; treatment time 24 h; reporter: 7TFP. The essentials: as §1

On to `C=C[C@@]1(C)CC(=O)[C@@]2(O)[C@](C)(O1)[C@@H](O)[C@@H](O)C1C(C)(C)CC[C@H](O)[C@@]12C` (stereo not given in full), for which the cell viability with DLD1 [1] is 0.9975 ± 0.0035; in the experiment with HCT116, 0.96 ± 0.051; in the experiment with SW480 [2] it was 1.02 ± 0.014. Also, the “TCF/Wnt firefly luciferase reporter signal” value with DLD1 [3] worked out at 0.923 ± 0.042; in the experiment with SW480 [4], 0.976 ± 0.13.
With `CC(=O)O[C@@H]1C[C@H]2C(C)(C)[C@H](O)C[C@H](O)[C@]2(C)[C@H]2CC[C@@]3(C)[C@H](c4ccoc4)OC(=O)[C@H]4O[C@]43[C@@]21C`, the cell viability in the experiment on DLD1 [1] worked out at 0.9065 ± 0.005; in the experiment on HCT116, 0.942 ± 0.012; in the experiment with SW480 [2], 0.977 ± 0.0014. Besides, the “TCF/Wnt firefly luciferase reporter signal” value in the experiment with DLD1 [3] was 1 ± 0.11; with SW480 [4], 0.892 ± 0.033.
Consider `O=NN(CCCl)C(=O)NCCCl`, for which the cell viability turned out to be 1.05 ± 0.014 in the experiment on DLD1 [1], 1.06 ± 0.05 with HCT116 and 1.04 in the experiment with SW480 [2]. Further, the “TCF/Wnt firefly luciferase reporter signal” value in the experiment with DLD1 [3] was 1.19 ± 0.021; with SW480 [4] it was 1.045 ± 0.0071.
Consider `O=C(O)c1cc(O)ccc1O`, for which the cell viability in the experiment on DLD1 [1] stood at 0.954 ± 0.0099; in the experiment with HCT116, 0.999 ± 0.059; with SW480 [2] it was 1.005 ± 0.0071. Also, the “TCF/Wnt firefly luciferase reporter signal” value with DLD1 [3] came out at 1.04 ± 0.069; with SW480 [4], 1.09.
Turning to `C[C@@H]1CC(=O)c2c(ccc3c2C(=O)c2cccc(O)c2C3=O)C1` [Ochromycinone (Isoform B, compound ID 7489)], the cell viability in the experiment on DLD1 [1] worked out at 1.1 ± 0.035; in the experiment on HCT116, 1; with SW480 [2] it was 0.991 ± 0.028. Moreover, the “TCF/Wnt firefly luciferase reporter signal” value in the experiment on DLD1 [3] turned out to be 0.781 ± 0.1; with SW480 [4], 0.867 ± 0.047.
As to `CC1(C)S[C@@H]2[C@H](NC(=O)C(C(=O)O)c3ccccc3)C(=O)N2[C@H]1C(=O)O` (stereo not given in full), the cell viability in the experiment on DLD1 [1] stood at 0.912 ± 0.073; in the experiment on HCT116, 0.9345 ± 0.0064; with SW480 [2], 0.9405 ± 0.005. Also, the “TCF/Wnt firefly luciferase reporter signal” value with DLD1 [3] was 0.999 ± 0.13; in the experiment with SW480 [4], 1.05 ± 0.021.
The like results for `COc1c(OC)c2occc2c2oc(=O)ccc12` were, in that order, 1.004 ± 0.0085, 0.829 ± 0.16, 1.02 ± 0.077, 0.802 ± 0.21 and 0.948 ± 0.011.
As for `CNC(=C[N+](=O)[O-])NCCSCc1ccc(CN(C)C)o1`, the cell viability was 0.892 ± 0.018 with DLD1 [1], 0.983 ± 0.024 with HCT116 and 0.974 ± 0.011 in the experiment with SW480 [2]. For the same compound, the “TCF/Wnt firefly luciferase reporter signal” value with DLD1 [3] was determined as 0.998 ± 0.017; in the experiment with SW480 [4], 0.953 ± 0.016.
Take `Cc1cc(OC(=O)c2c(C)cc(O)cc2O)cc(O)c1C(=O)O`: the cell viability with DLD1 [1] was 1.08 ± 0.099; in the experiment with HCT116 it was 1.03 ± 0.035; with SW480 [2], 1.1 ± 0.071. Besides, the “TCF/Wnt firefly luciferase reporter signal” value in the experiment with DLD1 [3] stood at 1.03 ± 0.18; with SW480 [4] it was 1.06 ± 0.05.
As for `C=C[C@@H](C1=CC(=O)C(OC)=C(OC)C1=O)c1ccccc1`, the cell viability in the experiment on DLD1 [1] came to 0.903 ± 0.0057; in the experiment with HCT116 it was 0.856 ± 0.11; in the experiment with SW480 [2] it was 1.08 ± 0.014. Further, the results for the “TCF/Wnt firefly luciferase reporter signal” value with DLD1 [3] and with SW480 [4] were 0.712 ± 0.033 and 0.907 ± 0.023, respectively.
Take `CCOc1ccc(C(=O)c2ccc(O)c(O)c2O)cc1`: the cell viability stood at 0.928 ± 0.13 in the experiment with DLD1 [1], 0.97 ± 0.18 with HCT116 and 1 ± 0.052 in the experiment on SW480 [2]. The “TCF/Wnt firefly luciferase reporter signal” value in the experiment on DLD1 [3] was 0.964 ± 0.093; in the experiment with SW480 [4] it was 1.1 ± 0.071.
The like results for `COc1ccc2c(=O)ccoc2c1` were, in that order, 0.979 ± 0.059, 0.933 ± 0.11, 0.942 ± 0.0071, 1.03 ± 0.021 and 1.05 ± 0.1.
The like results for `CC1(C)C=CC(=O)[C@@]2(C)C1CC(=O)[C@]1(C)C2CC[C@@]2(C)[C@H](c3ccoc3)OC(=O)C3OC321` (stereo not given in full) were, in that order, 1 ± 0.012, 0.71 ± 0.61, 0.998 ± 0.018, 0.99 ± 0.029 and 0.854 ± 0.13.
As to `CC(C)C1=C2[C@H]3CCC4[C@@H]5[C@H](O[C@@H]6OC[C@@H](O)[C@H](O[C@@H]4O)C65O)[C@]3(C)CC[C@@]2(C)CC1` (stereo not given in full), the figures for the cell viability with DLD1 [1], in the experiment on HCT116 and in the experiment with SW480 [2] were 0.915 ± 0.067, 0.862 ± 0.11 and 0.938 ± 0.011, respectively. Moreover, the “TCF/Wnt firefly luciferase reporter signal” value in the experiment with DLD1 [3] was found to be 0.873 ± 0.014; in the experiment with SW480 [4], 0.968 ± 0.045.
Turning to `Cc1cc(CC(=O)O)n(C)c1C(=O)c1ccc(Cl)cc1`, the cell viability in the experiment with DLD1 [1] turned out to be 1.07 ± 0.035; with HCT116, 0.999 ± 0.03; in the experiment on SW480 [2], 1.05. Further, the “TCF/Wnt firefly luciferase reporter signal” value is 1.12 ± 0.24 in the experiment on DLD1 [3] and 0.97 ± 0.13 with SW480 [4].
For the compound `CC(C)[C@H](N)C(=O)OCCOCn1cnc2c(=O)nc(N)[nH]c21`, the cell viability with DLD1 [1] was found to be 1.01 ± 0.028; with HCT116, 0.879 ± 0.12; with SW480 [2] it was 0.938 ± 0.0071. Moreover, the “TCF/Wnt firefly luciferase reporter signal” value in the experiment with DLD1 [3] is 0.969 ± 0.16; with SW480 [4], 0.876 ± 0.11.
The like results for `C1CCN2C[C@@H]3C[C@H](CN4CCCC[C@@H]34)[C@H]2C1` were, in that order, 0.938 ± 0.076, 0.9855 ± 0.0064, 0.93 ± 0.035, 0.883 ± 0.072 and 0.979 ± 0.03.
`N=C(N)NCCN1CCCCCCC1`: the cell viability amounted to 1.03 ± 0.035 with DLD1 [1], 1.04 ± 0.11 in the experiment on HCT116 and 1.04 ± 0.05 with SW480 [2]. In addition, the figures for the “TCF/Wnt firefly luciferase reporter signal” value in the experiment with DLD1 [3] and in the experiment with SW480 [4] were 0.983 ± 0.081 and 1.115 ± 0.0071, respectively.
Consider `COc1ccc2c(c1)OCC(Cc1ccc(OC)c(OC)c1)C2=O` (stereo not given), for which the cell viability in the experiment with DLD1 [1] worked out at 0.995 ± 0.05; in the experiment on HCT116, 1.1 ± 0.092; in the experiment on SW480 [2] it was 1.02 ± 0.044. Further, the “TCF/Wnt firefly luciferase reporter signal” value amounted to 0.997 ± 0.15 with DLD1 [3] and 1.035 ± 0.0071 with SW480 [4].
The like results for `CC(C)=CC1C(C(=O)O)C1(C)C` (stereo not given) were, in that order, 1 ± 0.037, 0.98 ± 0.057, 0.977 ± 0.047, 0.897 ± 0.065 and 1.02 ± 0.058.
In the case of `COC(=O)c1c(C)cc(OC)cc1O`, the cell viability worked out at 0.99 ± 0.071 in the experiment on DLD1 [1], 1.03 ± 0.081 in the experiment with HCT116 and 0.951 ± 0.05 with SW480 [2]. The “TCF/Wnt firefly luciferase reporter signal” value was found to be 0.885 ± 0.047 in the experiment on DLD1 [3] and 0.869 ± 0.08 in the experiment on SW480 [4].
On to `COc1c(O)cc2oc3cc(O)c(CC=C(C)C)c(O)c3c(=O)c2c1CC=C(C)C` [alpha-MANGOSTIN], for which the cell viability was 1.055 ± 0.0071 in the experiment on DLD1 [1], 1.15 ± 0.021 in the experiment on HCT116 and 1.01 ± 0.015 with SW480 [2]. Also, the “TCF/Wnt firefly luciferase reporter signal” value in the experiment with DLD1 [3] amounted to 1.04 ± 0.24; in the experiment on SW480 [4], 0.941 ± 0.076.
In the case of `O=C(O)c1cc2cc(F)ccc2[nH]1`, the cell viability in the experiment with DLD1 [1] is 1.02 ± 0.053; with HCT116, 1.115 ± 0.0071; in the experiment with SW480 [2], 1.07 ± 0.085. In addition, the “TCF/Wnt firefly luciferase reporter signal” value in the experiment on DLD1 [3] came out at 0.963 ± 0.0057; with SW480 [4] it was 1.08 ± 0.085.
The like results for `CC1=C(C(=O)O)N2C(=O)[C@@H](NC(=O)[C@H](N)c3ccccc3)[C@H]2SC1` were, in that order, 1 ± 0.065, 1.02 ± 0.082, 0.983 ± 0.025, 0.991 ± 0.056 and 1.015 ± 0.0071.
The like results for `CN1C(C(=O)Nc2ccccn2)=C(O)c2ccccc2S1(=O)=O` were, in that order, 0.97 ± 0.057, 0.975 ± 0.036, 0.92 ± 0.061, 1.1 ± 0.071 and 1.14.
`CCCCCCCCCCCC[C@H](O)[C@@H]1CC[C@@H]([C@@H](O)CCCCCCCC(=O)CC[C@@H](O)CC2=C[C@H](C)OC2=O)O1` [annocherin]: the cell viability in the experiment with DLD1 [1] amounted to 0.904 ± 0.09; with HCT116 it was 0.871 ± 0.082; in the experiment on SW480 [2], 0.921 ± 0.093. Further, the entries for the “TCF/Wnt firefly luciferase reporter signal” value in the experiment with DLD1 [3] and with SW480 [4] were 0.843 ± 0.12 and 0.855 ± 0.32, respectively.
The like results for `C/C(=C\C(=O)OCCCCCCCCC(=O)O)C[C@@H]1OC[C@H](C[C@@H]2O[C@H]2[C@@H](C)[C@H](C)O)[C@@H](O)[C@H]1O` were, in that order, 0.973 ± 0.052, 1 ± 0.025, 0.939 ± 0.017, 0.9545 ± 0.0021 and 1.03 ± 0.028.
With `CC(=O)OC[C@@]1(O)C[C@@]23CC[C@@H]4c5ccoc5CC[C@@]4(C)[C@@H]2CC[C@@H]1C3`, the figures for the cell viability with DLD1 [1], with HCT116 and in the experiment on SW480 [2] were 1.02 ± 0.028, 1.05 ± 0.042 and 1.02, respectively. For the same compound, the “TCF/Wnt firefly luciferase reporter signal” value in the experiment on DLD1 [3] was found to be 1.08 ± 0.16; in the experiment on SW480 [4] it was 1.16 ± 0.057.
The like results for `N=C(N)NCCCCN` were, in that order, 1 ± 0.054, 1.15 ± 0.014, 1.02 ± 0.058, 1.02 ± 0.04 and 1.09 ± 0.071.
With `CC1CCC(NC(=O)N(CCCl)N=O)CC1` (stereo not given), the cell viability in the experiment with DLD1 [1] worked out at 1.01 ± 0.059; with HCT116, 1.02 ± 0.071; in the experiment on SW480 [2], 1.015 ± 0.0071. For the same compound, the “TCF/Wnt firefly luciferase reporter signal” value with DLD1 [3] was 1.08 ± 0.035; in the experiment with SW480 [4], 1.16 ± 0.028.
